According to ChEMBL document CHEMBL1961873, “Compounds: GSK PKIS; Assays: Nanosyn kinase panel” (2012):

Columns and labels:
[1] = target: T1, Muscle, skeletal receptor tyrosine-protein kinase (Homo sapiens) (UniProt O15146); settings: at 1 µM;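 further: reported value is the mean percent inhibition of MuSK kinase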
T1 sequence (whole entry): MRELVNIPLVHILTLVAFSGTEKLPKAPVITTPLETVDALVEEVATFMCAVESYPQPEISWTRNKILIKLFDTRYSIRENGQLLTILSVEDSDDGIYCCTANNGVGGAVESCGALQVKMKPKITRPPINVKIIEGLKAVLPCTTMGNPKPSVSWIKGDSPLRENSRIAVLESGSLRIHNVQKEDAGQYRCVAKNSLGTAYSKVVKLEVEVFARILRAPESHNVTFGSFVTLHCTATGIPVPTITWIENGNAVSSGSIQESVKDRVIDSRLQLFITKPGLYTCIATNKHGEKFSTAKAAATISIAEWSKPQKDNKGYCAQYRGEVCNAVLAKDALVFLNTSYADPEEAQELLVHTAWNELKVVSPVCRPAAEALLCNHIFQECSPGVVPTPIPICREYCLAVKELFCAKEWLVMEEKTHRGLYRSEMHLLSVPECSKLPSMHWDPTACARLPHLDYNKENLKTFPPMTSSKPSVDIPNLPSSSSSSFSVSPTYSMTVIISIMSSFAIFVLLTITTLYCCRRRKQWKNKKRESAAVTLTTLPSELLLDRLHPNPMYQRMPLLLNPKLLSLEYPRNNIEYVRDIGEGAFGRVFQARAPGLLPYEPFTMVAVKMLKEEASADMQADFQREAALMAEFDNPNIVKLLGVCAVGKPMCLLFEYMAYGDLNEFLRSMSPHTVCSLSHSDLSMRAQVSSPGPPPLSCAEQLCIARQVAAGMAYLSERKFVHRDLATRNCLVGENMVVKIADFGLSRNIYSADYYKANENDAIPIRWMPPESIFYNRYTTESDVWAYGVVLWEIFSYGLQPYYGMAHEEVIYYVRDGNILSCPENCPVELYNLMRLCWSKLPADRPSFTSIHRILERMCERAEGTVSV

[2] = target: Platelet-derived growth factor receptor alpha (Homo sapiens) (UniProt P16234); settings: at 0.1 µM
Sequence of Platelet-derived growth factor receptor alpha (Homo sapiens) (P16234 whole entry): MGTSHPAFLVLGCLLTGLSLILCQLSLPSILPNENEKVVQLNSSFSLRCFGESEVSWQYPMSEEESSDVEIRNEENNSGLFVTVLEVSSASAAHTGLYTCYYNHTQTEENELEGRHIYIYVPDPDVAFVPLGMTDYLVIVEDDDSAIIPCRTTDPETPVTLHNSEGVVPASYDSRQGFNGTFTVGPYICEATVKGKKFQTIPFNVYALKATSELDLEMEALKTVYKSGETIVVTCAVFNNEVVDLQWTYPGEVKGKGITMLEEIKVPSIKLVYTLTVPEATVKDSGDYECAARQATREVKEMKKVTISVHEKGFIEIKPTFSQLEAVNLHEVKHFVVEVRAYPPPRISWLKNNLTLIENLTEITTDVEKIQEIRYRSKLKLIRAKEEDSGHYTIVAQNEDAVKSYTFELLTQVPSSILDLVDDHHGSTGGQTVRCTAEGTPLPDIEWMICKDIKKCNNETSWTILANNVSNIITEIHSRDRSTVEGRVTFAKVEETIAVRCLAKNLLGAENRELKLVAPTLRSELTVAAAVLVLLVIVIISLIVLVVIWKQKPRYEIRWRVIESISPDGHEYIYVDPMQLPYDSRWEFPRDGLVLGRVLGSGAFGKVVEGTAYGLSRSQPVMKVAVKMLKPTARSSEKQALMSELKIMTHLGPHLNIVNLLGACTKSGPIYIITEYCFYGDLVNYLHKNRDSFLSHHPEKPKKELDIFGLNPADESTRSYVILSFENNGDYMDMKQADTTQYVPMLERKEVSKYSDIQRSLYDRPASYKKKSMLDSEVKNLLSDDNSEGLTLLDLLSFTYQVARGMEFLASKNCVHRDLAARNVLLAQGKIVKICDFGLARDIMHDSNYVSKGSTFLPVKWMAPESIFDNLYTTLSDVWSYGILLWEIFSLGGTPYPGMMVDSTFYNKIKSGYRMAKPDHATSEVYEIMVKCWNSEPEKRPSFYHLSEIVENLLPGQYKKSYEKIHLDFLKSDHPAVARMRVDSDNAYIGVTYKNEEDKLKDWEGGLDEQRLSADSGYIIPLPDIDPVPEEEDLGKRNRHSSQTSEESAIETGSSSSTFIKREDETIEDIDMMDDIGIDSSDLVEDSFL

[3] = target: Platelet-derived growth factor receptor alpha (Homo sapiens) (UniProt P16234); settings: at 1 µM
[4] = test system: Platelet-derived growth factor receptor alpha (Homo sapiens), P16234 [D842V]; settings: at 0.1 µM
Sequence of Platelet-derived growth factor receptor alpha (Homo sapiens), P16234 [D842V] (P16234 whole entry D842V): as the sequence (P16234 whole entry) above, with D842V counted along it

[5] = test system: Platelet-derived growth factor receptor alpha (Homo sapiens), P16234 [D842V]; settings: at 1 µM
[6] = test system: Platelet-derived growth factor receptor alpha (Homo sapiens), P16234 [T674I]; settings: at 0.1 µM
Sequence of Platelet-derived growth factor receptor alpha (Homo sapiens), P16234 [T674I] (P16234 whole entry T674I): as the sequence (P16234 whole entry) above, with T674I counted along it

[7] = test system: Platelet-derived growth factor receptor alpha (Homo sapiens), P16234 [T674I]; settings: at 1 µM
[8] = test system: Platelet-derived growth factor receptor alpha (Homo sapiens), P16234 [V561D]; settings: at 0.1 µM
Sequence of Platelet-derived growth factor receptor alpha (Homo sapiens), P16234 [V561D] (P16234 whole entry V561D): as the sequence (P16234 whole entry) above, with V561D counted along it

[9] = test system: Platelet-derived growth factor receptor alpha (Homo sapiens), P16234 [V561D]; settings: at 1 µM
[10] = target: Platelet-derived growth factor receptor beta (Homo sapiens) (UniProt P09619); settings: at 0.1 µM;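 further: reported value is the mean percent inhibition of the kinase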
Sequence of Platelet-derived growth factor receptor beta (Homo sapiens) (P09619 whole entry): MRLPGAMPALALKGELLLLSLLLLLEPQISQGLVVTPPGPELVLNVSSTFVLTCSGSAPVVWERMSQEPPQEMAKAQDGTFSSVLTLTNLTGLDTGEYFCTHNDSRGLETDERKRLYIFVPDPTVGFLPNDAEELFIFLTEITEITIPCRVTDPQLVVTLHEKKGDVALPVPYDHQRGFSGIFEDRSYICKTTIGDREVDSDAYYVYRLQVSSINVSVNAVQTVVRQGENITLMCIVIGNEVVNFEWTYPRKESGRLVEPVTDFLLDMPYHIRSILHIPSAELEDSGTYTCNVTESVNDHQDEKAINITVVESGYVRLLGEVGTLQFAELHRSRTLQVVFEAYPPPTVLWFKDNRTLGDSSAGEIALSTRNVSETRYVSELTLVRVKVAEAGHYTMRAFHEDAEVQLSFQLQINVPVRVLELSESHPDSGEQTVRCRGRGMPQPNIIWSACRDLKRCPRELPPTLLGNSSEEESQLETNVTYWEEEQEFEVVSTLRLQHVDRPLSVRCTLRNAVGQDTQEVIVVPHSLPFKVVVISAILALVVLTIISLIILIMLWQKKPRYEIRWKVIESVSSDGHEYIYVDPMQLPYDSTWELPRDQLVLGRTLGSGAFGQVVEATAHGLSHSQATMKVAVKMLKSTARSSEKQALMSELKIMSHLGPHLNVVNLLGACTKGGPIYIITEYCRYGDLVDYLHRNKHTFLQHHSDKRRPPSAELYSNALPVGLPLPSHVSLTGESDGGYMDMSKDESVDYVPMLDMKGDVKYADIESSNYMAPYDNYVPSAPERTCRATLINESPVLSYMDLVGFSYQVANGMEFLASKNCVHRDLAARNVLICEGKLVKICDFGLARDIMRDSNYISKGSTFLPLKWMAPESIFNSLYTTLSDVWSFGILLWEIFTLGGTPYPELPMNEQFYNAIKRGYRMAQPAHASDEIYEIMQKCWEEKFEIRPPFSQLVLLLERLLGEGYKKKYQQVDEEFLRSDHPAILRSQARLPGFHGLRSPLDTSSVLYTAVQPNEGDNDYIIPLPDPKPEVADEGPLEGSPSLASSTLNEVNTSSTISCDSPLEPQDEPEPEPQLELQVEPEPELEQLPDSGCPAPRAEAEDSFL

| Compound | inhibition [1] | inhibition [2] | inhibition [3] | inhibition [4] | inhibition [5] | inhibition [6] | inhibition [7] | inhibition [8] | inhibition [9] | inhibition [10] |
| --- | --- | --- | --- | --- | --- | --- | --- | --- | --- | --- |
| CN(C)c1cc2c(Nc3ccc4c(cnn4Cc4ccccc4)c3)ncnc2cn1 | 1.56% | 0% | 8.21% | 0.65% | 4.51% | 3.93% | 8.69% | 0.81% | 6.19% | -1% |
| Cc1ccc2c(-c3ccnc(Nc4cccc(C(F)(F)F)c4)n3)c(-c3ccccc3)nn2n1 | 5.46% | 13.9% | 61% | 10.5% | 38.4% | 3.21% | 9.14% | 14.2% | 52% | 35.4% |
| NC(=O)c1sc(-n2cnc3ccccc32)cc1OCc1ccccc1Br | 7.28% | 6.48% | 15.4% | 4.15% | 6.85% | 2.52% | 5.25% | 5.2% | 9.55% | 4.3% |
| NS(=O)(=O)c1cccc(-c2cc3ccncc3cc2OCc2ccccc2)c1 | 4.58% | 13.6% | 17.2% | 2.28% | 4.36% | 14.8% | 6.72% | 2.61% | 9.52% | 7.66% |
| Cc1ccc(NC(=O)CC2CC2)cc1-c1ccc(C(=O)NCC2CC2)cc1 | 5.33% | 8.04% | 13.8% | 2.79% | 4.37% | 3.52% | 9.3% | 4.68% | 5.09% | 4.05% |
| CN(c1ccc(NC(=O)Nc2ccc(OC(F)(F)F)cc2)cc1)c1ccnc(Nc2cccc(S(N)(=O)=O)c2)n1 | 58.5% | 76.3% | 86.7% | 9.66% | 46.4% | 46.9% | 87.1% | 87.2% | 96.8% | 67.5% |
| CN(C)C(=O)O[C@@H]1CN[C@@H](C#Cc2cc3ncnc(Nc4ccc(OCc5cccc(F)c5)c(Cl)c4)c3s2)C1 | 1.14% | 3.88% | 7.94% | 0.63% | 1.66% | 1% | 0.01% | 0.98% | 5.29% | 5.61% |
| Nc1nccc(-c2c(-c3ccc(F)cc3)nn3cc(C(F)(F)F)ccc23)n1 | -0.61% | 5.02% | 5.93% | 0.17% | 0.96% | -0.84% | 1.89% | 1.05% | 1.99% | 0.39% |
| O=C1Nc2ccccc2/C1=C/Nc1ccc2[nH]c(=O)[nH]c2c1 | 29.5% | 26.1% | 65.3% | 18% | 69.2% | 18.2% | 80.1% | 26.1% | 69.8% | 19.7% |
| NS(=O)(=O)c1cccc(Nc2cc(-c3ccc(F)cc3)n[nH]2)c1 | 13.7% | 12.7% | 36.1% | 3.21% | 16.6% | 9.3% | 43% | 29.1% | 50.8% | 12.7% |
| CCn1c(-c2nonc2N)nc2ccc(F)cc21 | 3.46% | 9.43% | 8.14% | 3.01% | 3.62% | 8.13% | 10.2% | 5.36% | 2.86% | 5.06% |
| COc1cccc(-n2ncc3c(N/N=C/c4ccc(C)cc4)ncnc32)c1 | 13% | 8.78% | 23.2% | 6.24% | 24.4% | 4.6% | 17.1% | 7.1% | 25.9% | 7.34% |
| Cc1ccc(C(=O)NC2CC2)cc1-c1ccc2[nH]ncc2c1 | 2.51% | 2.1% | 13.4% | 1.95% | 4.58% | 1.44% | 2.76% | 3.49% | 13.8% | 1.82% |
| Cc1ccc2c(c1)/C(=N/Nc1ccc(S(N)(=O)=O)cc1)C(=O)N2 | 16.2% | 12.2% | 37.7% | 2.85% | 13.1% | 11.5% | 70.2% | 21.8% | 52.3% | 8.12% |
| NS(=O)(=O)c1ccc(Nc2cc(-c3cccc(O)c3)n[nH]2)cc1 | 12.9% | 16.7% | 40.4% | 4.21% | 13.8% | 12.8% | 6.05% | 17.7% | 49% | 9.08% |
| CN(C)C(=O)O[C@H]1CN[C@H](C#Cc2cc3ncnc(Nc4ccc(OCc5cccc(F)c5)c(Cl)c4)c3s2)C1 | 3.36% | 6.77% | 11.1% | 3.09% | 1.15% | 5.6% | 4.48% | 4.17% | 7.24% | 2.18% |
| Cc1nc(-c2ccccc2)n2nc(NCCCN3CCOCC3)ncc12 | 5.56% | 3.35% | 9.81% | 0.64% | 6.14% | 3% | 5.5% | 2.27% | 3.3% | 1.99% |

| Compound | inhibition [1] | inhibition [2] | inhibition [3] | inhibition [4] | inhibition [5] | inhibition [6] | inhibition [7] | inhibition [8] | inhibition [9] | inhibition [10] |
| --- | --- | --- | --- | --- | --- | --- | --- | --- | --- | --- |
| FC(F)(F)c1ccc(-c2nn3ncccc3c2-c2ccnc(Nc3ccc4c(c3)OCCO4)n2)cc1 | 15% | 9.5% | 19.5% | 1.06% | 5.73% | – | 5.8% | 6.7% | 11.7% | 9.78% |
| C[C@@H](Oc1cc(-n2cnc3ccc(OCC4CCN(C)CC4)cc32)sc1C(N)=O)c1ccccc1C(F)(F)F | 76% | 25.1% | 69.4% | 18.1% | 65.6% | 4.88% | 46% | 17.7% | 66.2% | 56.3% |
| ON=C1CCc2cc(-c3nc(C4CCNCC4)[nH]c3-c3ccncc3)ccc21 | 1.9% | 2.97% | 10.5% | 2.44% | 6.66% | 1% | 0.52% | 1.54% | 6.14% | 4.22% |
| NC(=O)c1cccc(Nc2nccc(Nc3cccc(F)c3)n2)c1 | 7.74% | 7.13% | 43.4% | 1.84% | 33.6% | 0.83% | 5.92% | 6.64% | 46% | 11.5% |
| COc1cccc(-n2ncc3c(N/N=C/c4ccc(S(C)(=O)=O)cc4)ncnc32)c1 | 23.3% | 43.7% | 77.8% | 51.8% | 89% | 21% | 80.5% | 44.1% | 86.2% | 52.4% |
| C[C@@H](Oc1cc(-n2cnc3ccc(OC[C@@H](O)CO)cc32)sc1C(N)=O)c1ccccc1Cl | 51.4% | 13.8% | 62.4% | 4.15% | 40.5% | 0.37% | 51.2% | 7.79% | 50.1% | 7.9% |
| CC(C)c1ccc2c(c1)NC(=O)/C2=N/Nc1ccc(S(N)(=O)=O)cc1 | 3.81% | 6.3% | 34.2% | 1.62% | 17.2% | 6.18% | 48.9% | 21.5% | 52.3% | 4.34% |
| COc1cc2ncnc(Nc3ccc(C)c(O)c3)c2cc1OC | 7.42% | 85.7% | 93.9% | 94.2% | 98% | 6.7% | 16.9% | 89.4% | 97.8% | 33.2% |
| c1ccc(Nc2ncc(-c3ccccc3)o2)cc1 | 4.33% | 9.48% | 30.3% | 3.2% | 7.2% | 6.18% | 36.6% | 20% | 45.7% | 10.8% |
| COC(=O)Nc1nc2cc(Oc3ccc(NC(=O)Nc4cccc(Br)c4)cc3)ccc2[nH]1 | 49.3% | 75.2% | 87.4% | 5.64% | 13.8% | 83.8% | 98.1% | 84% | 94.6% | 17.4% |
| CCOc1nccc2c1nc(-c1nonc1N)n2CC | 8.7% | 11.7% | 19.1% | 1.89% | 6.37% | 10.8% | 9.83% | 6.37% | 5.39% | 7.89% |
| O=C1Nc2ccc(-c3cccnc3)cc2C1=Cc1cc(Br)c(O)c(Br)c1 | 5.67% | 10.2% | 20.2% | 4.65% | 12.5% | 5.16% | 5.71% | 5.57% | 23.6% | 1.45% |
| CN1CCN(C(=O)c2ccc(NC(=O)Nc3ccc(N(C)c4ccnc(Nc5ccc(CS(C)(=O)=O)cc5)n4)cc3)cc2)CC1 | 38.9% | 59.9% | 77.5% | 7.23% | 46.1% | 67.2% | 85.5% | 75.2% | 94.1% | 60.3% |
| NS(=O)(=O)c1ccc(N/N=C2\C(=O)Nc3ccc(Cl)cc32)cc1 | 12.6% | 13.1% | 40.6% | 4.17% | 13.1% | 11.4% | 62.9% | 17.2% | 47% | 11.1% |
| Nc1nccc(-c2c(-c3ccc(F)cc3)ncn2CCCN2CCOCC2)n1 | 3.99% | 4.62% | 14.7% | 1.96% | 6.03% | 6.08% | 7.81% | 3.07% | 8.56% | 3.65% |
| CCS(=O)(=O)c1ccc(OC)c(Nc2ncc(-c3cccc(OC)c3)o2)c1 | – | 23.5% | 58.4% | 10.9% | 55.3% | 4.09% | 10.2% | 19.6% | 68.7% | 43.7% |
| N#Cc1cccc(Nc2nccc(-c3cnn4ncccc34)n2)c1 | 24.6% | 16.3% | 52.5% | 10.5% | 48.8% | 15.7% | 60.5% | 23.3% | 59.9% | 27.2% |
